# SENP8 block-1 = SENP8 protease inhibition. inhibition, % at 10 µM. 330,000 compounds, 1.2% hits. purified SENP8, Z-RLRGG-aminoluciferin cleavage, luminescence. AID 2540. Q96LD8; in the data active = inhibition above about 50%
# SENP8 block-2 = SENP8 (human) protease inhibition; AID 602440; recombinant SENP8, Nedd8 substrate fluorescence; inhibition, % at 20 µM; 360,000 compounds, 0.64% hits; in the data active = inhibition mostly above about 40%, no sharp cut-off; inactive = mostly below about 27%
# SENP6 block = SENP6 protease inhibition | Recombinant SENP6 catalytic domain, aminoluciferin luminescence | inhibition, % at 10 µM | 330,000 compounds, 1.8% hits | AID 2599;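 active = inhibition above about 50% at the single tested dose, limit read from the data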;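 note: plate controls were DMSO wells with enzyme for no effect and DMSO wells lacking enzyme for full effect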
# SENP7 inh = blocks the human protease SENP7; Q9BQF6; recombinant SENP7, Z-RLRGG-aminoluciferin luminescence, 40 min; inhibition, % at 5 µM; 330,000 compounds, 1.5% hits;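 active = inhibition above about 50% at the single test dose, limit read from the data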;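 note: plate controls were DMSO with enzyme for no effect and no enzyme buffer wells for full effect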
# Target sequence (Q9BQF6 706-1050 limits assumed): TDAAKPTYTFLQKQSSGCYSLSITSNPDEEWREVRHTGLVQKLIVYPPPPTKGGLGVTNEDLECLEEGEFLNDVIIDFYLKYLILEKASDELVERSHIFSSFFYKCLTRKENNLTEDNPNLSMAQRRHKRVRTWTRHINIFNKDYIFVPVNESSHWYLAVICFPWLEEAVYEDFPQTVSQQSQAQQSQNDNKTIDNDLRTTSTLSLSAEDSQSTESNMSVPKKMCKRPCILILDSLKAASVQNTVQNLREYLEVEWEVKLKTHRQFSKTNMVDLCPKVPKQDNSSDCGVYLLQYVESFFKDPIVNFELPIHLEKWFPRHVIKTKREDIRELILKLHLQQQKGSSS
# Platelet DG rel = platelet dense granule release activity | human platelet-rich plasma, SFLLRN dense granule ATP release, luminescence | inhibition, %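 (compounds screened at 7.5 µM in platelet-rich plasma)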 | 300,000 compounds, 0.22% hits;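 active = mean replicate score, as percent of positive control, at or above 50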
# SENP8 confirm = confirmation of human SENP8 protease inhibitors; shares compounds with SENP7 inh; Recombinant SENP8, Z-RLRGG-aminoluciferin luminescence, 60 min; inhibition, % at 12.5 µM; 6,200 compounds, 40% hits; AID 488912;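 active = mean inhibition across replicates above about 50%, limit read from the data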
# SENP6 conf = confirmation of human SENP6 protease inhibitors | recombinant SENP6, Z-RLRGG-aminoluciferin luminescence | inhibition, % at 12.5 µM | 6,200 compounds, 58% hits | shares compounds with SENP7 inh
# SENP7 confirm = human SENP7 inhibition, confirmed; shares compounds with SENP7 inh; recombinant SENP7, Z-RLRGG-aminoluciferin luminescence, 40 min; inhibition, % at 12.5 µM; 6,200 compounds, 69% hits
# Casp3 select = caspase-3 inhibition (SENP selectivity assay); shares compounds with SENP7 inh; purified caspase-3, Z-DEVD-aminoluciferin luminescence, 60 min; inhibition, % at 12.5 µM; 6,200 compounds, 60% hits; AID 488918;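 active = mean inhibition above about 50%, limit read from the data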;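 note: plate controls were enzyme with DMSO for no effect and wells without caspase-3 for full effect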
# SENP luc ctr = counter-screen for SENP inhibitors: luminescence interference. shares compounds with SENP7 inh. Pre-incubated SENP8/Z-RLRGG-aminoluciferin, luciferase luminescence interference. inhibition, % at 12.5 µM. 6,200 compounds, 39% hits. AID 488919;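 active = mean inhibition above about 50% when retested at one dose, limit read from the data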;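 note: plate controls were DMSO wells with completed reaction for no effect and substrate without enzyme for full effect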
# * hit, by the source's call; i = inactive; x = no result shown. An excerpt weighted towards active compounds, which were near 2.4% of everything screened.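 Rule for the calls, unless noted: active = mean inhibition above about 50% in the one-dose retest (limit read from the data); inactive = the rest.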
SMILES,SENP8 block-1,SENP8 block-2,SENP6 block,SENP7 inh,Platelet DG rel,SENP8 confirm,SENP6 conf,SENP7 confirm,Casp3 select,SENP luc ctr
Oc1ccc(/C=N/N=C/c2ccc(O)c(O)c2)cc1O,2,39,6,2,x,x,x,x,x,x
O=C(Nc1ccc2c(c1)OCO2)Nc1ccc(Br)cn1,-16,7,6,-7,2,x,x,x,x,x
COc1ccc2[nH]cc(/C=C/C(=O)c3ccccc3)c2c1,39,-291,58*,49,16,75*,71*,85*,25,85*
O=C(Nc1ccccc1)Nc1ccc(C(=O)N2CCCC2)cc1,94*,12,97*,97*,58*,96*,97*,102*,98*,74*
COc1cc(/C=N/N(C)C)ccc1OC(=O)c1ccco1,-6,7,-7,1,-6,x,x,x,x,x
O=C(NCCN1CCC(n2c(=O)[nH]c3ccccc32)CC1)c1ccc(Cl)cc1Cl,x,24,x,x,x,x,x,x,x,x
O=C(COC(=O)c1ccc([N+](=O)[O-])o1)NC1CCCCC1,12,33,2,18,x,x,x,x,x,x
CC(=C/c1ccco1)/C=N/N1CCN(c2ccccc2)CC1,92*,13,97*,95*,35,3,54*,34,68*,16
Cc1ccc(NC(CC(=O)c2ccccc2)C(=O)O)cc1Cl (configuration not stated),74*,-34,-8,65*,11,-12,8,18,36,19
CC(C)(C)c1ccc(C(=O)NCCOc2ccccc2)cc1,38,5,57*,54*,2,-5,36,80*,x,-1
O=C(Nc1ccccn1)c1cc2ccccc2cc1O,75*,3,77*,52*,-2,6,33,50,38,3
COc1ccc(C(=O)N=c2sc3c(C)ccc(OC)c3n2C)cc1OC,76*,-446,84*,89*,2,5,14,15,9,16
O=C(CCCN1C(=O)/C(=C/c2ccc3c(c2)OCO3)SC1=S)Nc1ccc(C(=O)O)cc1,86*,29,93*,78*,1,-13,3,14,16,16
O=C(N/N=C/c1cccc(O)c1)N/N=C/c1cccc(O)c1,-9,-1,5,-7,13,x,x,x,x,x
c1cc2nnnn2nc1N1CCCCC1,5,5,1,58*,11,8,6,-3,-6,-8
CN(C(=O)c1ccc(C#N)cc1)c1nnc(-c2cnccn2)s1,-7,13,-8,1,2,x,x,x,x,x
O=C(COC(=O)c1ccc(Cl)cc1)NCC1CCCCC1,6,18,4,5,x,x,x,x,x,x
Cc1cc(C)n(-c2nc3ccccc3s2)n1,39,5,-3,42,-9,x,x,x,x,x
NNC(=O)CCN(Cc1ccco1)S(=O)(=O)c1ccc(Cl)cc1,6,11,-7,3,15,x,x,x,x,x
CCN(CC)S(=O)(=O)c1ccc(N=Nc2cc(C)cc(Br)c2O)cc1,-2,34,-6,-10,-6,x,x,x,x,x
c1ccc(CCNc2nc(-c3ccccn3)cs2)cc1,29,-6,52*,43,-4,2,-2,-2,4,12
O=C(CCN1C(=O)/C(=C/c2ccccc2Cl)SC1=S)NN1CCOCC1,45,14,37,52*,-1,8,8,8,16,4
Cc1cccc(-c2cc3nc4c(c(N5CCC6(CC5)OCCO6)n3n2)CCCC4)c1,-11,-214,-33,-7,x,x,x,x,x,x
c1ccc(Cn2ccc(-c3cnc(-c4ccccc4)s3)n2)cc1,64*,i,81*,80*,21,9,78*,92*,63*,64*
CSc1ccccc1-c1nnc(-c2ccc(C)cc2)o1,26,-165,48,31,6,x,x,x,x,x
Cc1ccc(C(=O)/C=C\Nc2ccc(C)c(C)c2)cc1,-23,-166,27,45,-23,x,x,x,x,x
